Outcome and AC50 data for 11 compounds are collected here from PubChem BioAssay (EPA / NIEHS).

Usually AC50 stands for the concentration giving half of the maximal activity seen.

Assay [1] can be described thus: Tanguay_ZF_120hpf_JAW_legacy: (Legacy) Oregon State University Tanguay Lab 120 Hour Post-fertilization zebrafish Assay for Jaw Malformation (AID 2283638). An outline of the steps: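 Static waterborne exposure of dechorionated wild-type (Tropical 5D) zebrafish from 6 to 120 hpf at 28C, 0.64% DMSO vehicle; 5uM trimethyltin chloride served as positive control. Jaw morphology recorded as binary at 120 hpf.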

Assay [2] is described as follows: Tanguay_ZF_120hpf_OTIC_legacy: (Legacy) Oregon State University Tanguay Lab 120 Hour Post-fertilization zebrafish Assay for Otic Vesicle Malformation (AID 2283639). An outline of the steps:
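Otic vesicle malformation is read as a yes/no morphology call at 120 hpf. Exposure is static at 28C with 0.64% (vol/vol) DMSO; embryos that die are excluded from non-mortality endpoints.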

A short description of assay [3]: Tanguay_ZF_120hpf_SOMI_legacy: (Legacy) Oregon State University Tanguay Lab 120 Hour Post-fertilization zebrafish Assay for Somite Malformation (AID 2283647). An outline of the steps: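 5D WT zebrafish; chorion removed 4 hpf; 1 embryo/well from 6 hpf; static exposure to 120 hpf, 28C, 0.64% DMSO final. Endpoint: somite malformation, binary, brightfield. Mortality excluded.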

A short description of assay [4]: Tanguay_ZF_120hpf_PFIN_legacy: (Legacy) Oregon State University Tanguay Lab 120 Hour Post-fertilization zebrafish Assay for Pectoral Fin Malformation (AID 2283648).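 Note: each larva judged yes or no for fin defect by brightfield with dead larvae skipped.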 A digest of the protocol: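 5D WT zebrafish; pronase dechorionation 4 hpf; 1 embryo/well at 6 hpf; static exposure to 120 hpf, 28C, sealed, foil-covered; final DMSO 0.64% v/v; 5 uM trimethyltin chloride positive control; fin defect scored yes/no.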

A short description of assay [5]: Tanguay_ZF_120hpf_CFIN_legacy: (Legacy) Oregon State University Tanguay Lab 120 Hour Post-fertilization zebrafish Assay for Caudal Fin Malformation (AID 2283649). An outline of the steps: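 Embryos were collected from Tropical 5D wild-type adults and dechorionated at 4 hpf. At 6 hpf each was exposed, one per well, at 0.64% DMSO and 28C. At 120 hpf fin morphology was scored; dead embryos were excluded.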

Assay [6] can be described thus: Tanguay_ZF_120hpf_SWIM_legacy: (Legacy) Oregon State University Tanguay Lab 120 Hour Post-fertilization zebrafish Assay for Swim Bladder Malformation (AID 2283654).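 Note: swim bladder malformation in each larva scored yes or no under brightfield.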 A digest of the protocol: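 Embryos lacking chorions were exposed individually and statically to test chemical from 6 to 120 hpf at 28C, with 0.64% DMSO as vehicle. At 120 hpf, swim bladder malformation was recorded as present or absent by brightfield microscopy.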

Assay [7] in a line: Tanguay_ZF_120hpf_NC_legacy: (Legacy) Oregon State University Tanguay Lab 120 Hour Post-fertilization zebrafish Assay for Notochord and Tail Malformation (AID 2283656). A digest of the protocol:
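Dechorionated 5D zebrafish, 1/well from 6 hpf; static exposure to 120 hpf, 28C, sealed, dark; final DMSO 0.64% v/v. NC scored binary (present/absent); dead embryos not scored. Fit vs DMSO baseline, gain direction.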

Assay [8] is described as follows: Tanguay_ZF_120hpf_PIG_legacy: (Legacy) Oregon State University Tanguay Lab 120 Hour Post-fertilization zebrafish Assay for Pigmentation Malformation (AID 2283650). A digest of the protocol: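 Pronase dechorionation at 4 hpf; embryos plated at 6 hpf, one per well; static exposure, sealed and foil-covered, 28C, to 120 hpf; pigmentation read by brightfield, binary; DMSO 0.64% baseline, 5uM trimethyltin chloride positive control.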

The nature of assay [9]: Tanguay_ZF_120hpf_CIRC_legacy: (Legacy) Oregon State University Tanguay Lab 120 Hour Post-fertilization zebrafish Assay for Circulatory Malformation (AID 2283651). An outline of the steps: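 Using wild-type Tropical 5D zebrafish, we exposed dechorionated embryos from 6 to 120 hpf in embryo medium with 0.64% DMSO. Circulatory defects were scored as present or absent; 5uM trimethyltin chloride served as positive control.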

Assay [10] has as its system Thyroperoxidase (TPO), gene 54314. The assay can be described thus: CCTE_Simmons_AUR_rTPO: CCTE's Amplex UltraRed Assay for Thyroperoxidase (TPO) Inhibition, Simmons Lab (AID 2283662).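 Note: potency for loss of signal meaning inhibition of peroxidase activity.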 An outline of the steps:
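Endpoint is decreased Amplex UltraRed fluorescence after a 30-min, 37C reaction of rat thyroid microsomes with 300 uM H2O2. Eight test concentrations (5 nM–87.5 uM final) in 0.5% DMSO, three biological replicates each.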

Assay [11] is described as follows: CCTE_Simmons_CellTiterGLO_HEK293T: Viability Assessment in CCTE's Assays for Thyroperoxidase (TPO) Inhibition, Simmons Lab (AID 2283665).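 For AC50: cells exposed to compound for 24 h before readout; actives reduce ATP signal below DMSO vehicle meaning cytotoxicity.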 A digest of the protocol: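 Cytotoxicity counter-screen: human HEK293T cells in low-serum (1% FBS) medium receive test chemical, 5 nM to 87.5 uM final, for 24 h; ATP is quantified by luciferase luminescence.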
Assay [12] in a line: Tanguay_ZF_120hpf_TR_legacy: (Legacy) Oregon State University Tanguay Lab 120 Hour Post-fertilization zebrafish Assay for Touch Response (AID 2283667). A digest of the protocol:
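5D WT embryos; static exposure to 120 hpf, 28C, sealed/dark; DMSO 0.64% v/v final. TR scored present/absent; dead embryos excluded. Pos ctrl 5uM trimethyltin chloride.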

Assay [13] can be described thus: Tanguay_ZF_120hpf_PE_legacy: (Legacy) Oregon State University Tanguay Lab 120 Hour Post-fertilization zebrafish Assay for Pericardial Edema (AID 2283640). An outline of the steps: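 Read-out is the presence or absence of pericardial edema at 120 hpf under brightfield, with gain of signal fitted against DMSO controls. Larvae (5D wild-type) were statically exposed at 28C with 0.64% final DMSO.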

Assay [14] in a line: Tanguay_ZF_120hpf_BRAI_legacy: (Legacy) Oregon State University Tanguay Lab 120 Hour Post-fertilization zebrafish Assay for Brain Malformation (AID 2283641). A digest of the protocol:
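Brain malformation in Tropical 5D zebrafish was recorded as a binary endpoint after static compound exposure from early development to 120 hpf at 28C. Activity was analysed against DMSO as negative control.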

The nature of assay [15]: Tanguay_ZF_120hpf_TRUN_legacy: (Legacy) Oregon State University Tanguay Lab 120 Hour Post-fertilization zebrafish Assay for Truncated Body (AID 2283655). A digest of the protocol:
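5D wild-type larvae; pronase dechorionation; static exposure 6→120 hpf, 28C; DMSO 0.64% final; 5uM trimethyltin chloride positive control. Readout: presence/absence of truncated body, analyzed relative to DMSO.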

Read-out in assay [16]: solute carrier (SLC22A6), SLC22A6 (gene 9356)
The assay can be described thus: LTEA_HepaRG_SLC22A6: Life Technologies and Expression Analysis (LTEA) Assay for solute carrier (SLC22A6) using HepaRG (AID 2283653; active = hit-call score of the fitted dose curve at least 0.9, where 1 is the maximum; inactive = score below 0.9). The note with it: mRNA level, 48 h; actives raise or lower the signal. A digest of the protocol: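 This endpoint tracks SLC22A6 mRNA induction or suppression in human HepaRG cultures after 48 h dosing, concentrations reaching 100 uM. Values derive from bidirectional fitting against DMSO controls.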

Read-out in assay [17]: solute carrier (SLC10A1), SLC10A1 (gene 6554)
The assay can be described thus: LTEA_HepaRG_SLC10A1: Life Technologies and Expression Analysis (LTEA) Assay for solute carrier (SLC10A1) using HepaRG (AID 2283657; active = hit-call score of the fitted dose curve at least 0.9, where 1 is the maximum; inactive = score below 0.9). Conditions: mRNA level, 48 h; actives raise or lower the signal. A digest of the protocol: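 Transcript levels were measured by qRT-PCR after human HepaRG cells received test chemical for 48 hours, up to 100 uM in half-log dilutions. Values come from bidirectional concentration-response fitting relative to 0.5% DMSO vehicle.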

Read-out in assay [18]: matrix metalloproteinase-1 (MMP1), MMP1 (gene 4312)
Description: LTEA_HepaRG_MMP1: Life Technologies and Expression Analysis (LTEA) Assay for matrix metalloproteinase-1 (MMP1) using HepaRG (AID 2283658; active = hit-call score of the fitted dose curve at least 0.9, where 1 is the maximum; inactive = score below 0.9). Conditions: mRNA level, 48 h; actives raise or lower the signal. A digest of the protocol:
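Bidirectional concentration-response fitting relative to 0.5% DMSO gives the endpoint, derived from MMP1 mRNA levels (qRT-PCR) in human HepaRG cells treated 48 h with chemicals up to 100 uM.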

Read-out in assay [19]: Cytochrome P450 (CYP24A1_1), CYP24A1 (gene 1591)
Description: LTEA_HepaRG_CYP24A1_1: Life Technologies and Expression Analysis (LTEA) Assay for Cytochrome P450 (CYP24A1_1) using HepaRG (AID 2283671; active = hit-call score of the fitted dose curve at least 0.9, where 1 is the maximum; inactive = score below 0.9). The note with it: mRNA level, 48 h; actives raise or lower the signal. An outline of the steps:
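In this test, gene induction or suppression of CYP24A1 in human HepaRG liver cells is measured by qRT-PCR after 48 h chemical treatment (eight concentrations, maximum 100 uM). Values are fitted bidirectionally relative to DMSO.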

Records with an inconclusive call do not appear. Calls of active or inactive are those of the source. Rule for the calls, unless noted: active = hit-call score of the fitted dose curve at least 0.9, where 1 is the maximum; inconclusive = response in the unintended direction; inactive = score below 0.9.

`CCCCCCCCOc1ccc(C(=O)c2ccccc2)c(O)c1`: the outcome in assay [1], in assay [2], in assay [3], in assay [4], in assay [5] and in assay [6] was inactive. Also, the call in [7] was inactive.

`CN(C)c1ccc(C(=C2C=CC(=[N+](C)C)C=C2)c2ccc(N(C)C)cc2)cc1`: the result in assay [4], in assay [5], in assay [8], in [9], in [6] and in assay [12] was inactive. The AC50 in [10] is 15.9 µM (active); in assay [11], 0.955 µM (active).

Take `CCCCCc1ccc(N)cc1`: the compound was classed as inactive in [2], in assay [13], in [14], in assay [4], in assay [5] and in assay [6]. Further, the outcome in assay [15], in assay [7] and in [12] was inactive. Besides, the AC50 in assay [10] is 0.0637 µM (active); in assay [11] it was 26.7 µM (active).

With `O=C1O[C@H]([C@@H](O)CO)C(O)=C1O`, the compound was called inactive in assay [14], in [3], in assay [4], in [5], in assay [7] and in assay [11]. In addition, in assay [12], the call was inactive. Moreover, the AC50 in assay [10] is 43.8 µM (active).

Turning to `CCCCCCCCCCCO`, the compound was called inactive in assay [1], in [2], in assay [13], in assay [14], in assay [4] and in assay [5]. Further, the outcome in assay [8], in [6] and in assay [12] was inactive.

In the case of `CCO[Si](CCCNC(N)=O)(OCC)OCC`, the outcome in assay [1], in assay [2], in assay [13], in [14], in assay [3] and in [4] was inactive. For the same compound, the result in assay [9], in [6], in assay [7] and in assay [12] was inactive.

As to `CCCC(=O)OCCC(C)C`, the compound was classed as inactive in assay [1], in assay [2], in [13], in assay [14], in assay [3] and in assay [4]. The compound was classed as inactive in assay [6], in assay [15] and in assay [7].

For `CCN(CC)C(=O)c1cc(S(=O)(=O)Cc2ccccc2)c(N2CCC(c3ccccc3)CC2)cc1N(CC)CCN(C)C`, the result in assay [1], in assay [2], in assay [13], in [3], in assay [4] and in assay [16] was inactive. The result in assay [6], in assay [7], in [17], in assay [18], in [12] and in assay [19] was inactive. For the same compound, in [14], the AC50 was 13.8 µM (active).

For the compound `COc1ccc2cc(S(=O)(=O)N[C@H](CC(=O)N[C@H](Cc3ccc(CN4[C@H](C)CCC[C@@H]4C)cc3)C(=O)N(C)C(C)C)c3ccc4c(c3)OCO4)ccc2c1`, the result in assay [1], in [13], in assay [14], in assay [4], in assay [5] and in assay [6] was inactive. Besides, the call in assay [7] and in [12] was inactive.

With `CC1=CC(=O)/C(=C(/C)O)C(=O)O1`, the outcome in [1], in assay [2], in assay [13], in assay [14], in assay [4] and in assay [5] was inactive. The call in [9] and in [7] was inactive.

Regarding `CC(=O)N1CCN(c2ccc(OC[C@H]3CO[C@](Cn4ccnc4)(c4ccc(Cl)cc4Cl)O3)cc2)CC1`, the result in assay [2], in [13], in assay [3], in assay [5], in assay [9] and in [6] was inactive. The call in assay [7] and in assay [12] was inactive. Moreover, the AC50 in assay [10] was 19.2 µM (active); in assay [11] it was 1.26 µM (active).
